Results taken from ChEMBL document CHEMBL3988442, “University of Dundee, Small-Polar-MMV Screening Library” (2021).
For some of these results: Potency and affinity values are given separately.

Columns and labels:
Design in all cases: scale not given: direction of the effect not stated beside the values
[1] = target: Protein translocase subunit SecA (Escherichia coli (strain K12)) (UniProt P10408); assay: Assay to Identify E. coli SecA ATPase Inhibitors; format: functional; conditions: 30 µM
[2] = target: T1, Ubiquitin-activating enzyme e1, putative (Leishmania donovani (strain BPK282A1)) (UniProt E9BSI1); assay: Leishmania donovani Ubiquitin Activating Enzyme (LdE1); format: functional; conditions: 30 µM
T1 sequence (whole entry): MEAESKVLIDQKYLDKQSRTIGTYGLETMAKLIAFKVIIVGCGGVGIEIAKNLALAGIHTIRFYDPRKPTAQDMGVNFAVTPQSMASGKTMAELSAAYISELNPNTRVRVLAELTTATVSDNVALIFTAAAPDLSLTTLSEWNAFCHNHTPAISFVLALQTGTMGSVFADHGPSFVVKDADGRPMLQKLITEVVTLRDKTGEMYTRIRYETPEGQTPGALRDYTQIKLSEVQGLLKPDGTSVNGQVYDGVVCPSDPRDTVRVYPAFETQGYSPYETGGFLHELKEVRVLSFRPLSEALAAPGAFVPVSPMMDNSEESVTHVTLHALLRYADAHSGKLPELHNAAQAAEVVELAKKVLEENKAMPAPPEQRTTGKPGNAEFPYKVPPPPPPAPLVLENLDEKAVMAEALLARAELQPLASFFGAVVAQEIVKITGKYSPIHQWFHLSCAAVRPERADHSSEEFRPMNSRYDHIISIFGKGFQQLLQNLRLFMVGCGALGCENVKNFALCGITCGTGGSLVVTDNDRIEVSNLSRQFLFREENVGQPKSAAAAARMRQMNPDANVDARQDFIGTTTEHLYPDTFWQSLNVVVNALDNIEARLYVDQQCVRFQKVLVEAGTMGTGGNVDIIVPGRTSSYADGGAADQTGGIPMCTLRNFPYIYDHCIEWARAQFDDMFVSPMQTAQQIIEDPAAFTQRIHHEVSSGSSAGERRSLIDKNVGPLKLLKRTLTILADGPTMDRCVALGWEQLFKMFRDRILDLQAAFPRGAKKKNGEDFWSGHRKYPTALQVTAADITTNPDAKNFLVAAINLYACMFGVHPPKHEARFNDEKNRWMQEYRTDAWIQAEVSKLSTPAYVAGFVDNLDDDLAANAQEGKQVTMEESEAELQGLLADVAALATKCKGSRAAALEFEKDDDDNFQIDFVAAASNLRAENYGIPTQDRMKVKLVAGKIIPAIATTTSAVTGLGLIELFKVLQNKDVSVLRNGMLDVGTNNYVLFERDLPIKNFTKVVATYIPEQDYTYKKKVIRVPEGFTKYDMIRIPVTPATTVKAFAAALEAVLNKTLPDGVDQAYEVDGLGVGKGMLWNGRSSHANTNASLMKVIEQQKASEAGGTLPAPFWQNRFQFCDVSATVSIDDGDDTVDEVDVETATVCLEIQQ

[3] = target: AMP-activated protein kinase, AMPK (Homo sapiens) (UniProt P54646+O43741+P54619+Q9UGJ0+Q9Y478+Q13131+Q9UGI9); assay: AMP-dependent Kinase enzyme assay. An in vitro enzyme assay that detects ADP turnover that is directly proportional to AMPK activity. This uses naive AMPK that is activated during the assay with MK-8722; format: functional; conditions: 30 µM
[4] = target: Sialic acid-binding Ig-like lectin 9 (Homo sapiens) (UniProt Q9Y336); assay: Hs-Siglec9 ALPHAscreen SOP 20170721; conditions: 10 µM
Chain of Sialic acid-binding Ig-like lectin 9 (Homo sapiens) (Q9Y336 whole entry): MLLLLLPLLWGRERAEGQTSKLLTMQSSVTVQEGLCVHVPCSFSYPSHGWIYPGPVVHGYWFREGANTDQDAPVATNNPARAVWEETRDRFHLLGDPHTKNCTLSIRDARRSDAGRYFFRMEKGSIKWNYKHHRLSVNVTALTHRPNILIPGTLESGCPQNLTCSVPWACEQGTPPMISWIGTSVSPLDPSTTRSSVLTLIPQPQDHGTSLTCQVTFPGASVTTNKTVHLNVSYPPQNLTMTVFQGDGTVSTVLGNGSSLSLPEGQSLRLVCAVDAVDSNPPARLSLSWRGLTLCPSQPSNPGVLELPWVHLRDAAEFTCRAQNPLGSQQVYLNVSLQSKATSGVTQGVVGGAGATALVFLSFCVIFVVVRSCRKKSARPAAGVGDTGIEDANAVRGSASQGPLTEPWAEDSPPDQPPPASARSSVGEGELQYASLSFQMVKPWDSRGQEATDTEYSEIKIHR

Trypanosoma cruzi = assay: Trypanosoma cruzi phosphomannomutase and mannose-1-phosphate guanylyltransferase assay; format: functional; conditions: 10 µM
[5] = target: T2, Arginase-2, mitochondrial (Homo sapiens) (UniProt P78540); assay: in vitro enzyme assay to detect the production of urea directly proportional to the activity of Arginase II; format: functional; conditions: 33.3 µM; further: in the data most compounds retested in dose-response had high values
T2 sequence (whole entry): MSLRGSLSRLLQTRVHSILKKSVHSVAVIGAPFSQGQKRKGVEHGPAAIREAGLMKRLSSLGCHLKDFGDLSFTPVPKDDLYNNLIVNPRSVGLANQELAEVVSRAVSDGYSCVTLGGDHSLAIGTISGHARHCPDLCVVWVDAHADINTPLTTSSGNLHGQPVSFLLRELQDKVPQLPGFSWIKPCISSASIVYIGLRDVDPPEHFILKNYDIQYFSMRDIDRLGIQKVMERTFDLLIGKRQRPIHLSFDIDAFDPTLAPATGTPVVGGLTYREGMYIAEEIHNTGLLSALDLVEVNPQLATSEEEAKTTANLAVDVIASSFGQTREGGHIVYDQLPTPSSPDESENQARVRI

[6] = target: T3, Proteasome subunit beta (Trypanosoma cruzi) (UniProt O96673); assay: Trypanosoma cruzi proteasome chymotrypsin-like activity (TcProtChymo) assay.; further: in the data most compounds retested in dose-response had high values; format: functional; conditions: 9.37 µM
T3 sequence (whole entry): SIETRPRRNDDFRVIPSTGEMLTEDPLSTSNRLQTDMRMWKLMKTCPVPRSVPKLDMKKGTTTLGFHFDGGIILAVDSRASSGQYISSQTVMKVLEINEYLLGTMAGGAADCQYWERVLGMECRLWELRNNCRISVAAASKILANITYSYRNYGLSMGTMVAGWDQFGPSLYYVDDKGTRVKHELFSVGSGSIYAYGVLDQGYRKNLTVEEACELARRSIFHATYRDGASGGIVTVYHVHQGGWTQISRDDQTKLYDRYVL

Homo sapiens = species on record: Homo sapiens; assay: To identify inhibition of the IFN signalling (Jak-Stat) pathway via expression of an eGFP reporter gene under the control of an IFN-stimulated response element (ISRE) containing MxA promoter.; format: functional; conditions: 30 µM
[7] = target: T4, Tyrosyl-tRNA synthetase, putative (Trypanosoma cruzi (strain CL Brener)) (UniProt Q4DSP6); assay: Trypanosoma cruzi tyrosyl tRNA synthetase (TcYRS) _High Tyrosine SOP; format: functional; conditions: 30 µM; further: in the data most compounds retested in dose-response had high values
T4 sequence (whole entry): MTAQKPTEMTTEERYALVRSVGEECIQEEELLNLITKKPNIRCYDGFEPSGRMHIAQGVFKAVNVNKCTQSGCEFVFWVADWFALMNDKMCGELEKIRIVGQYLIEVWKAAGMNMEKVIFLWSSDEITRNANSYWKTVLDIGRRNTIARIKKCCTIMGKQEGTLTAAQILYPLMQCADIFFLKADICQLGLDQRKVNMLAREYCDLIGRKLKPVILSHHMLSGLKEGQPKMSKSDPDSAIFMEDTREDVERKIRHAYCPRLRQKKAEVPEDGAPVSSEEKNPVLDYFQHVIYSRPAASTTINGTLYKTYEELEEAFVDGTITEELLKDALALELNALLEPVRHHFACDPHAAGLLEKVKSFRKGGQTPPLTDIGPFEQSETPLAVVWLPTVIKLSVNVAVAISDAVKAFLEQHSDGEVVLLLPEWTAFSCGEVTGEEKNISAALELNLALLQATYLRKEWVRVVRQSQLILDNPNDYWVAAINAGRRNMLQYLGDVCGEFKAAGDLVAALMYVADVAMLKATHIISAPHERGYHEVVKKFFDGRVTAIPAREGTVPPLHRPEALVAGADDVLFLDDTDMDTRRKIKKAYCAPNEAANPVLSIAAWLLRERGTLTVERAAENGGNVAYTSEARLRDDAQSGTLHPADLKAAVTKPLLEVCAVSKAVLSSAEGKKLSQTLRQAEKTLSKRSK

[8] = target: T4, Tyrosyl-tRNA synthetase, putative (Trypanosoma cruzi (strain CL Brener)); assay: Trypanosoma cruzi tyrosyl tRNA synthetase (TcYRS) SOP; format: functional; conditions: 30 µM
[9] = target: Chromo domain-containing protein 1 (Saccharomyces cerevisiae (strain ATCC 204508 / S288c) (Baker's yeast)) (UniProt P32657); assay: ScCHD-1 Enzyme Inhibition Assay; format: functional; conditions: 30 µM; further: in the data most compounds retested in dose-response had high values
Chain of Chromo domain-containing protein 1 (Saccharomyces cerevisiae (strain ATCC 204508 / S288c) (Baker's yeast)) (P32657 whole entry, the tested form may be a part): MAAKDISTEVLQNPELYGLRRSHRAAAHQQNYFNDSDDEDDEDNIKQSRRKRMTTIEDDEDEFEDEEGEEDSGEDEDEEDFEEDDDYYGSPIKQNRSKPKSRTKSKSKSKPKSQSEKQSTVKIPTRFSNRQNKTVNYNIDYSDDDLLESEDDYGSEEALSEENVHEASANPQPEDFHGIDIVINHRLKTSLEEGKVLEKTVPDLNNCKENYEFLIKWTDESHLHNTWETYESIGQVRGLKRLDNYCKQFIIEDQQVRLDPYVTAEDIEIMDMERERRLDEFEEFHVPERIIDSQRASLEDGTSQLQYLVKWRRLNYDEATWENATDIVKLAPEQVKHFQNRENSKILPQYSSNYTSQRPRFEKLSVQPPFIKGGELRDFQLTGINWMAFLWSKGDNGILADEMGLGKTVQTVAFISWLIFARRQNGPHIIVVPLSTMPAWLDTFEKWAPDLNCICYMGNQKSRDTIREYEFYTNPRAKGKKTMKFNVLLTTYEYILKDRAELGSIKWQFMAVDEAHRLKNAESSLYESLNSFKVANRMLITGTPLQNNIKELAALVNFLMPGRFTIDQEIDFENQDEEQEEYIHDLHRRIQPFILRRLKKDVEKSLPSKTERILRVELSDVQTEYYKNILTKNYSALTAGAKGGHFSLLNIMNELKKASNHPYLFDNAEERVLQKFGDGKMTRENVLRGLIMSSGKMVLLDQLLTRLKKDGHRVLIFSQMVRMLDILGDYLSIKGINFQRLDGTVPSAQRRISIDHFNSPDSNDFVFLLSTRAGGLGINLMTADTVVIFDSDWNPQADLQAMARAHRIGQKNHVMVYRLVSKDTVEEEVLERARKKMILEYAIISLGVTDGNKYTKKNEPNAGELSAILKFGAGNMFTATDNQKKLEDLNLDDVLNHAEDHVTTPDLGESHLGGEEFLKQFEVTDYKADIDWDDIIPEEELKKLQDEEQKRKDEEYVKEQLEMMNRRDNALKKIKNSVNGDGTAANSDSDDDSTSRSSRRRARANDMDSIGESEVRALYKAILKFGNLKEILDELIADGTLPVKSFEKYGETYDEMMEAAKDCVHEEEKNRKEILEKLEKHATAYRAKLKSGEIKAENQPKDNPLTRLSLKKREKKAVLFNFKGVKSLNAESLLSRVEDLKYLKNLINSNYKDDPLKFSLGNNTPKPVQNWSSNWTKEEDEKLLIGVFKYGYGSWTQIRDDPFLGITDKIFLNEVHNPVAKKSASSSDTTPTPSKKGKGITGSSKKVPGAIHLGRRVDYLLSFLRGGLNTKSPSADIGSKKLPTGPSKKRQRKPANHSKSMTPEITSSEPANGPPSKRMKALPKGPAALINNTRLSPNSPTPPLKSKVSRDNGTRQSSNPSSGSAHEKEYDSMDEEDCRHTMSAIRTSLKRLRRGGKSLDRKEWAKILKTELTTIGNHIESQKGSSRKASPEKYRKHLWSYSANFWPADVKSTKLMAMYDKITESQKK

Chain of Protein translocase subunit SecA (Escherichia coli (strain K12)) (P10408 whole entry): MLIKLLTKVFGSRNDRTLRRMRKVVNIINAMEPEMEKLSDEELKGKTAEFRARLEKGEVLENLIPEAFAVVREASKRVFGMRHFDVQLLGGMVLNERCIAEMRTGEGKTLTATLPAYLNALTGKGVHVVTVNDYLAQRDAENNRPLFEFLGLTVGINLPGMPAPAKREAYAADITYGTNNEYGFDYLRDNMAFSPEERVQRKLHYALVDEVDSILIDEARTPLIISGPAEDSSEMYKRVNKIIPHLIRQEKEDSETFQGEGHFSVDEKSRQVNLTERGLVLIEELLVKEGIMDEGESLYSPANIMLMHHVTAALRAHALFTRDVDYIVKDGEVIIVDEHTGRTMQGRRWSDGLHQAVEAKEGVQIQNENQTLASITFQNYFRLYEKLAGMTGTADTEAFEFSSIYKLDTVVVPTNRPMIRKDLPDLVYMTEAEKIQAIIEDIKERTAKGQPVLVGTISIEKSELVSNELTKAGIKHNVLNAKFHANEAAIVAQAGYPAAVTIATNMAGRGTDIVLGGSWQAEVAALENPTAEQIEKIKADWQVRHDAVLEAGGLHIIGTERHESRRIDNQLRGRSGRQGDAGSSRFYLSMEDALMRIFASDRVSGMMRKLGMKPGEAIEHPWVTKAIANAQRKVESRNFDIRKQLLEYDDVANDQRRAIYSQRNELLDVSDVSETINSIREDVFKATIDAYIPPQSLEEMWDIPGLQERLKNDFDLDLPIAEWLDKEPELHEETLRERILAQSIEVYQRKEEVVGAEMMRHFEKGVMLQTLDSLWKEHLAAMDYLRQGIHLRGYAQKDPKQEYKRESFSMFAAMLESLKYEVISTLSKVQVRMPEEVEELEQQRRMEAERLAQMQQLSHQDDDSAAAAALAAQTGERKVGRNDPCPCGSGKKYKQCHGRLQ

SMILES | Percent Effect [1] | Percent Effect [2] | Percent Effect [3] | Percent Effect [4] | Percent Effect (Trypanosoma cruzi) | Percent Effect [5] | Percent Effect [6] | Percent Effect (Homo sapiens) | Percent Effect [7] | Percent Effect [8] | Percent Effect [9]
CN(Cc1ccc(F)cc1)CC1(O)CCCN(CC(C)(C)C)C1=O (stereo unspecified) | -5.95% | -1.39% | -3.53% | -2.57% | 3.79% | 3.09% | -3.16% | 1.55% | -7.37% | -2.56% | 0.558%
CCOC(=O)C1CCN(Cc2csc(C(C)(C)C)n2)CC1 | 1.04% | 0% | 2.22% | 11% | -3.12% | 9.89% | -5.98% | 4.26% | 4.43% | -3.8% | -1.95%
CCOc1ncccc1C(=O)N(C)Cc1ncc(C)c(OC)c1C | -0.0989% | 13% | 5.97% | -3.9% | -3.23% | 6.95% | 12.5% | 27.5% | 5.71% | 18.8% | -14.4%
CN(C)c1ccc(CCCNC(=O)Nc2ccc(C#N)cc2)cc1 | 1.86% | 8.11% | 2.26% | 11.1% | 3.86% | 11.4% | 15.7% | 72% | 5.82% | 14.6% | -5.31%
c1nc(N2CCCCC2Cn2cncn2)c2ccsc2n1 (stereo unspecified) | -6.19% | 16% | -6.98% | 35.1% | 11.6% | 25.5% | 9.59% | 16.8% | 3.83% | 13.6% | -9.92%
CCS(=O)(=O)CCNC(=O)c1ccc(-c2ccc(C)cc2)cc1F | -3.31% | 5.2% | -1.14% | 2.26% | -2.26% | -2.76% | 14.6% | 18.8% | -14% | 1.24% | 2.27%
CCc1ccc(CN(CCCn2ccnc2)Cc2ccc(C)s2)o1 | -8.95% | 1.35% | 1.91% | 2.18% | -0.79% | -3.94% | 9.36% | 38.5% | 0% | -6.49% | -8.71%
CNS(=O)(=O)c1cccc(CNc2cc(C(F)(F)F)ccn2)c1 | -7.14% | 5.41% | 12.6% | -1.96% | -6.13% | 5.21% | 0.54% | 38.2% | 4.43% | 3.7% | -1.45%
Cc1nc2c(c(NC3CC3)n1)CCN(C(=O)C(C)(C)O)CC2 | -2.61% | 10.8% | 2.64% | -8.96% | -4.99% | -0.319% | 28% | 23.3% | 3.24% | 7.69% | -1.94%
CC(CNC(=O)c1ccccc1Oc1cccnc1)N(C)C (stereo unspecified) | -2.21% | 10.8% | -2.99% | 12.9% | 5.41% | -0.476% | 5.69% | -6.47% | 3.7% | 9.76% | -1.53%
Cc1cc(CN2CCN(C(c3ccccc3)c3ccccc3)CC2)no1 | -4.43% | 12.7% | -1.9% | 14.9% | -2.55% | 1.14% | 2.87% | 15.5% | 8.37% | 11.4% | -8.11%
